Compounds without any hit were thinned out: in the full panel of roughly 79,000, 15% have a hit. A number with no mark means an inactive call. Activity calls are given as the source filed them. No stated cut-off is given here; in the data, active means growth inhibition above about 70%; inactive means the rest.
Legend:
[1] = NCI Yeast Anticancer Drug Screen. Data for the rad50 strain (AID 155);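 further: 0% = growth of vehicle-only cultures of the same strain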; conditions: S. cerevisiae rad50 strain growth inhibition, active compounds read high
How it was run: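 Readout: growth inhibition relative to vehicle-treated cultures. Compound exposure was carried out in a genetically defined yeast strain deficient in DNA damage repair.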

[2] = NCI Yeast Anticancer Drug Screen. Data for the mec2-1 strain (AID 157); conditions: S. cerevisiae mec2-1 strain, active compounds read high
How it was run: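 mec2-1 yeast strain, carrying an alteration in DNA damage repair or cell cycle control, was exposed to compounds; growth inhibition was measured relative to vehicle-treated controls.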

[3] = NCI Yeast Anticancer Drug Screen. Data for the sgs1 mgt1 strain (AID 161);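 further: 0% = growth of cultures given vehicle only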; conditions: S. cerevisiae sgs1 mgt1 strain, active compounds read high
How it was run: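 Growth of a repair-deficient yeast mutant was monitored after compound treatment and expressed as inhibition relative to vehicle-treated cultures.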

[4] = NCI Yeast Anticancer Drug Screen. Data for the cln2 rad14 strain (AID 165);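 further: 0% = growth equal to vehicle treated cultures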; conditions: S. cerevisiae cln2 rad14 strain, active compounds read high
How it was run: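 Yeast carrying cln2 and rad14 alterations (cell cycle control and DNA damage repair) were exposed to compounds. Growth inhibition was measured against vehicle-treated controls.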

[5] = NCI Yeast Anticancer Drug Screen. Data for the bub3 strain (AID 167); conditions: S. cerevisiae bub3 mutant strain, active compounds read high
How it was run: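 Readout: yeast growth inhibition, expressed relative to vehicle-only wells. The test organism is a mutant strain from a panel with lesions in DNA repair or checkpoint genes.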

[6] = NCI Yeast Anticancer Drug Screen. Data for the mlh1 rad18 strain (AID 175); conditions: S. cerevisiae mlh1 rad18 strain growth inhibition, active compounds read high
How it was run: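 Growth inhibition of the yeast strain was measured after compound exposure and expressed relative to vehicle-treated controls. The strain carries defined defects in DNA damage repair.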

[7] = at 5.0 µM (retest, dose inferred, filed as 0.5)
[8] = at 50.0 µM (retest, dose inferred, filed as 5.0)

SMILES | growth inhibition [1, 7] | growth inhibition [1, 8] | growth inhibition ([1]; at 50.0 µM) | growth inhibition [2, 7] | growth inhibition [2, 8] | growth inhibition ([2]; at 50.0 µM) | growth inhibition [3, 7] [%] | growth inhibition [3, 8] | growth inhibition ([3]; at 50.0 µM) | growth inhibition [4, 7] | growth inhibition [4, 8] | growth inhibition ([4]; at 50.0 µM) | growth inhibition [5, 7] | growth inhibition [5, 8] | growth inhibition ([5]; at 50.0 µM) | growth inhibition [6, 7] | growth inhibition [6, 8] | growth inhibition ([6]; at 50.0 µM)
CCc1cc2nc3c(=O)[nH]c(=O)nc-3n(CCN(CCO)CCO)c2cc1CC | 5% | 3% | 41% | 10% | 27% | 30.6% | 2 | 15% | 55% | 2% | -6% | 37% | 2% | -7% | 18.1% | 2% | 7% | 81.9% (active)
COc1c(O)ccc2c1CN1CCc3cc4c(cc3C1C2)OCO4 (centres undefined) | 18% | 50% | 65.9% | 9% | 21% | 21.4% | 9 | 65% | 49.2% | 15% | 22% | -16.2% | 6% | 60% | 50.9% | 11% | 35% | 72.2% (active)
CC(C)CCSc1ncnc2nc[nH]c12 | 1% | 6% | 48.1% | -5% | 3% | 53.5% | -1 | 1% | 63% | -4% | 9% | 29.8% | -2% | 8% | 73.5% (active) | -1% | 6% | 33.8%
O=C1C=CC(Nc2cccc([N+](=O)[O-])c2)C1Nc1cccc([N+](=O)[O-])c1 (centres undefined) | -21% | -16% | 92.3% (active) | 16% | -9% | 89.2% (active) | -11 | -11% | 91.5% (active) | -8% | -24% | 90.7% (active) | 19% | -4% | 90.7% (active) | -29% | -19% | 91.7% (active)
CCN=C(N)Nc1nc(-c2ccc(Cl)cc2)cs1 | 10% | 99% (active) | 98.8% (active) | 0% | 99% (active) | 96.8% (active) | 8 | 99% (active) | 91.8% (active) | 9% | 99% (active) | 76.3% (active) | 7% | 98% (active) | 96.3% (active) | 9% | 99% (active) | 96.8% (active)
O=C(/C=N/O)Nc1ccc(Cl)c(I)c1 | -32% | 83% (active) | 85.2% (active) | -15% | 87% (active) | 86.5% (active) | -17 | 85% (active) | 80.2% (active) | 5% | 88% (active) | 81.9% (active) | -9% | 93% (active) | 86.8% (active) | -24% | 92% (active) | 84.6% (active)
CCOC(=O)C1=C(C)NC(C)=C(C(=O)OCC)C1c1ccnc2ccccc12 | 10% | 94% (active) | 63.8% | 7% | 97% (active) | 54.4% | -26 | 96% (active) | 55% | -8% | 93% (active) | 63.8% | 10% | 93% (active) | 98% (active) | 10% | 96% (active) | 55.9%
Clc1ccc(SSN2CCOCC2)cc1 | 7% | 84% (active) | 98.5% (active) | -2% | 80% (active) | 98.9% (active) | 1 | 98% (active) | 98.9% (active) | -2% | 40% | 61.3% | 4% | 92% (active) | 98.5% (active) | 0% | 96% (active) | 97.2% (active)
Cc1nc(Cl)c(C#N)c(C)c1[N+](=O)[O-] | -103% | 91% (active) | 79.9% (active) | -31% | 81% (active) | 81.9% (active) | -46 | 84% (active) | 70.3% (active) | -37% | 75% (active) | 87% (active) | -63% | 83% (active) | 75.3% (active) | -115% | 91% (active) | 84.8% (active)
Nc1nnc2nc(CC(=O)c3ccc([N+](=O)[O-])cc3)c(CC(=O)c3ccc([N+](=O)[O-])cc3)nn12 | 6% | -3% | 3.7% | 15% | 15% | 19.2% | 6 | 2% | 11.8% | 4% | 4% | 43.1% | 6% | 1% | 0.8% | 4% | 26% | 3.05%
O=C1C(Cl)=C(Cl)C(=O)c2cc(Cl)c(Cl)cc21 | 82% (active) | 99% (active) | 83.9% (active) | 89% (active) | 99% (active) | 84% (active) | 65 | 99% (active) | 97.1% (active) | 86% (active) | 97% (active) | 88.2% (active) | 98% (active) | 98% (active) | 93.5% (active) | 60% | 97% (active) | 87.8% (active)
CCCCCCCCCCCCNC(=O)C[n+]1ccc(C(N)=O)cc1 | -34% | 72% (active) | 61.2% | -6% | 61% | 49% | 1 | 77% (active) | 74.2% (active) | -6% | 86% (active) | 24.6% | -9% | 94% (active) | 29.2% | 0% | 92% (active) | 41.8%
COc1ccc(C2=CC(=O)C=CC2=O)cc1 | 19% | 91% (active) | 99% (active) | 3% | 97% (active) | 99.5% (active) | 14 | 90% (active) | 98.7% (active) | -5% | 70% (active) | 82.2% (active) | 28% | 99% (active) | 99.5% (active) | 18% | 89% (active) | 99.2% (active)
CC1(c2ccc(O)cc2)CC(C)(c2ccc(O)cc2)C1 (centres undefined) | 81% (active) | 93% (active) | 94.8% (active) | 32% | 82% (active) | 93.2% (active) | 67 | 91% (active) | 91.9% (active) | 41% | 87% (active) | 94.2% (active) | 87% (active) | 91% (active) | 95.2% (active) | 86% (active) | 89% (active) | 92.8% (active)
O=C(CCCO)N/N=C\c1ccc([N+](=O)[O-])s1 | 5% | 31% | 18.8% | -7% | 23% | -3.55% | 8 | 39% | 31.8% | -2% | 20% | 72.2% (active) | -1% | 17% | 5.5% | 12% | 74% (active) | 62.2%
COc1cccc2c1C(=O)c1c(O)c3c(c(O)c1C2=O)C[C@@](O)(/C(C)=N/NC(N)=S)C[C@@H]3OC1CC(N)C(O)C(C)O1 (some centres undefined) | 27% | 91% (active) | 95.5% (active) | 8% | 58% | 94.7% (active) | 3 | 56% | 96.3% (active) | 4% | 38% | 82.8% (active) | 4% | 60% | 95.3% (active) | 8% | 75% (active) | 95.7% (active)
CCCCP(CCCC)(CCCC)=C(C(=O)OC)C(C(=O)OC)=C1SC(C(=O)OC)=C(C(=O)OC)S1 | 18% | 39% | -4.9% | 4% | 16% | 10.3% | 63 | 26% | -9.3% | 47% | 38% | 13.1% | 79% (active) | 47% | -7.6% | 23% | 51% | 4.8%
COC(=O)C1(C)CCc2c(ccc3cccc(OC)c23)C1=O (centres undefined) | 0% | 99% (active) | 1.65% | 0% | 98% (active) | 21% | 2 | 98% (active) | 66.9% | -9% | 97% (active) | -3.75% | 20% | 99% (active) | 86.8% (active) | 1% | 99% (active) | 44.5%

Reference: PubChem BioAssay (NCI)
